Compound activity (PubChem BioAssay)
GLS inh: glutaminase GLS (human) inhibition; GLS enzymatic activity, qHTS titration; hit rate 0.21% among 410,000; Potency, µM (doses to about 45.5 µM), without a hit: top-dose activity change, negative = inhibition, most hits filed as inhibitors; O94925; note: % is set by controls: 0 for no effect and ±100 for the full control effect
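Enzyme dispensed in phosphate buffer (45 mM, pH 8.2, 0.02% Tween-20), compounds pinned in, then 1 mM L-glutamine solution and the glutamate oxidase–HRP–Amplex Red mix added; fluorescence read immediately and again after 30 min at room temperature.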
Pol iota inh: blocks human DNA polymerase iota activity | Pol iota fluorescent replication assay, 10 min | hit rate 1% among 390,000 | Potency, µM (highest dose often 115 µM), without a hit: top-dose activity, negative = inhibition, hits mostly inhibitors
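Pol iota at 10 nM preincubated 15 min with compounds at room temperature; reaction started with fluorescent substrate, 50 nM final. Fluorescence read kinetically at 0 and 10 min; buffer-only wells as negative control.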
GCN5L2 inh: GCN5L2 (KAT2A) acetyltransferase inhibition. Q92830. GCN5L2 HAT assay, ThioGlo1 CoA-SH fluorescence. Potency, µM (series often up to 58.9 µM), for the others: at the highest dose activity change, negative = inhibition, most hits filed as inhibitors. hit rate 0.21% among 390,000. AID 504327; note: % is set by controls: 0 for no effect and ±100 for the full control effect
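Free CoA generated was detected with ThioGlo1 (50uM) fluorescence at Ex340nm/Em540nm, read immediately and after 20 min at room temperature. Enzyme, 20 nM in HEPES pH 7.5 buffer, saw compounds 15 min before adding 75uM H3(1-25) peptide and 70uM acetyl-CoA.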
POLH inh: DNA polymerase eta (human) inhibition. hit rate 1.2% among 390,000. recombinant Pol eta, fluorescent DNA replication assay. Q9Y253. Potency, µM (titrated, usually from 114 µM), for the others: top-dose activity change, negative = inhibition, actives largely listed as inhibitors; note: % is set by controls: 0 for no effect and ±100 for the full control effect
Target sequence (Q9Y253 whole entry, looked up): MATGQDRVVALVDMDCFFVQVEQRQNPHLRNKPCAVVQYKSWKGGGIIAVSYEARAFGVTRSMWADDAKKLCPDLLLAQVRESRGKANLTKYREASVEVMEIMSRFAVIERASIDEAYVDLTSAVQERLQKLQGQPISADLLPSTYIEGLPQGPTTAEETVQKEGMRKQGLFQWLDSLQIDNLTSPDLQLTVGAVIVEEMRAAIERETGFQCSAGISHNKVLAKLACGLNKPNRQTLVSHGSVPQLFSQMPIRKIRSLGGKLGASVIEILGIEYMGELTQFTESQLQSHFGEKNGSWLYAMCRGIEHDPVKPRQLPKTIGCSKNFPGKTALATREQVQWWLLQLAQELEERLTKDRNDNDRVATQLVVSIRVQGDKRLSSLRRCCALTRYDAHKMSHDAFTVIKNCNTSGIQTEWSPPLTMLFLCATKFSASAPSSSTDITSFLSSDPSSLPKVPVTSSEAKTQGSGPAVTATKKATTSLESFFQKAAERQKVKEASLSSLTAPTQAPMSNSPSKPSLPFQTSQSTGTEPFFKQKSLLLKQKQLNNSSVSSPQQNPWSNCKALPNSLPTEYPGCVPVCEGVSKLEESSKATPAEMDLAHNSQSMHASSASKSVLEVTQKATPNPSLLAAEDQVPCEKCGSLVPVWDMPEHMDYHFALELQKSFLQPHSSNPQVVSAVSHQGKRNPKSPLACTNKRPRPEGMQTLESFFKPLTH
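Fluorescent replication assay: 50 nM final substrate added after a 15 min room-temperature compound preincubation with 10 nM enzyme. Signal taken at 0 min and again at 10 min.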
Pol beta inh: inhibitors of human DNA polymerase beta; Potency, µM (series often up to 114 µM), without a hit: at the highest dose activity change, negative = inhibition, actives largely listed as inhibitors; Pol beta primer extension/strand displacement, fluorescence kinetic; AID 485314; hit rate 1.3% among 340,000; note: % is set by controls: 0 for no effect and ±100 for the full control effect
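Values derive from four-parameter Hill fits of normalized kinetic data: reads at 0 and 10 min following addition of 50 nM substrate to 10 nM Pol beta preincubated 15 min with compound.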
Pol kappa inh: inhibitors of human DNA polymerase kappa | Q9UBT6 | purified Pol kappa, fluorescent DNA synthesis assay, 10 min | Potency, µM (doses to about 107 µM), without a hit: top-dose activity, negative = inhibition, actives largely listed as inhibitors | hit rate 0.53% among 400,000 | AID 588579; note: % is set by controls: 0 for no effect and ±100 for the full control effect
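Fluorescent qHTS in 1536-well format: enzyme (10 nM) and compound sat 15 min at room temperature before 50 nM substrate (final) was added. Signal taken at 0 and 10 min; no-enzyme buffer wells were negative controls.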
Active calls of the source: *; ? = inconclusive; / = no result shown; [ ] = another dose, or the depositor's remark. Shown are actives, neighbours in structure and some others; about 2.4% of the full set was active somewhere. Calls come from the whole dose curve; as a rule, active = well fitted inhibition curve with a large enough effect; inconclusive = small, poorly fitted or top-dose-only effect, or another doubt; inactive = no such curve, though single readings can be large or run the other way. Potency is the fitted concentration of half-maximal effect.

SMILES	GLS inh	Pol iota inh	GCN5L2 inh	POLH inh	Pol beta inh	Pol kappa inh
O=C1C=C(c2ccccc2)OC(c2ccccc2)O1 (stereo unspecified)	-4%	116%	2%	-24%	11µM*	-20%
CCc1sc(C(=O)NCCc2ccc(S(N)(=O)=O)cc2)cc1Br	5%	89µM*	-10%	-10%	-1%	0%
Cc1nc(CC(=O)Nc2cc(Cl)ccc2C)cs1	6%	13%	-2%	-5%	-2%	-15%
CCC(C(=O)Nc1cc(-c2cn3cccnc3n2)ccc1C)c1ccccc1 (stereo unspecified)	0%	-23%	4%	13%	40µM*	0%[60.1 µM]
Cc1ccc(-n2c(Cc3cccn3C)nnc2SCC(=O)NCc2ccc3c(c2)OCO3)cc1	4%	?	0%	-6%	8.9µM*	-36%
CC(=O)Nc1nonc1-c1nc2ccccc2n1N(C(C)=O)C(C)=O	13%	?	-4%	?	35µM*	-17%
COc1cc(/C=N/NC(=O)c2cc(-c3ccc4c(c3)OCO4)n[nH]2)ccc1O	-8%	?	-1%	?	8.9µM*	79µM*
O=C(N/N=C/C=C/c1ccc([N+](=O)[O-])cc1)c1cccs1	8%	?	-20%	?	7.1µM*	-16%
COc1cccc(C(=O)/C=C/Nc2ccc(S(=O)(=O)Nc3cnc4ccccc4n3)cc2)c1	-2%	?	77%	16µM*	3%	-14%
O=c1cc(-c2ccccc2O)oc2cc(O)ccc12	/	/	-15%	/	/	-6%[60.1 µM]
COc1cccc(/C=C(/C#N)c2ccc(Cl)cc2)c1OCc1cccc(C(=O)O)c1	-5%	57%	?	-1%	?	-5%
O=C(COC(=O)c1cccc(S(=O)(=O)N2CCc3ccccc3C2)c1)NCc1ccco1	1%	-15%	?	-10%	18µM*	-23%
COc1cc2nccc(Oc3ccc(NC(=O)Nc4ccc(F)cc4F)c(F)c3)c2cc1OC	/	/	-5%	/	/	11%[60.1 µM]
Cc1cc(Nc2ccc(F)cc2F)nc(-n2nc(C)cc2C)n1	-8%	24%	0%	-17%	-2%	-4%[60.1 µM]
CCOc1cccc(-c2nn3c(-c4ccco4)nnc3s2)c1	-4%	22%	-3%	20µM*	7%	5%
O=C(O)c1ccc([N+](=O)[O-])c2c1C(=O)c1ccccc1C2=O	1%	-21%	/	-5%	/	-2%
CN1CCN(C(=O)c2ccc3c(c2)N(Cc2c(F)cccc2Cl)C(=O)c2ccccc2S3)CC1	-9%	16%	4%	-9%	-13%	-17%
CCc1cccc(-n2nnc(-c3nc(-c4ccccc4Cl)no3)c2N)c1	2%	-15%	0%	-12%	?	-4%
CCS(=O)(=O)c1nn2c(N)c(/C=C3/C=CC(=O)C(OC)=C3)c(=O)nc2s1	29%	-9%	-2%	?	6%	-26%
CC(C)C[C@H](NC(=O)CN(C)C(=O)[C@H](Cc1ccccc1)NC(=O)[C@H](Cc1ccccc1)NC(=O)[C@H](CCC(N)=O)NC(=O)[C@H](CCC(N)=O)NC(=O)[C@@H]1CCCN1C(=O)[C@H](CCCCN)NC(=O)[C@@H]1CCCN1C(=O)[C@@H](N)CCCN=C(N)N)C(=O)N[C@@H](CCS(C)(=O)=O)C(N)=O	/	/	-17%	/	/	-7%[12 µM]
CCCCCCCCCCCCCCSCC(=O)O	/	6%[58.9 µM]	10µM*	-4%[57.1 µM]	?	2%[60.1 µM]
Oc1ccc(/C=N/n2c(-c3ccco3)csc2=Nc2cccnc2)c(O)c1	-5%	15%	-4%	-17%	16%	-7%
CCSc1nc2c([nH]c3ccccc32)c(=O)n1-c1ccc(F)cc1	3%	-14%	-5%	-12%	0%	-6%[60.1 µM]
Cn1cc(C(c2ccccc2OCC(=O)O)c2cn(C)c3ccccc23)c2ccccc21	14µM*	82%	-5%	1%	-3%	-13%
CN(C)c1ccc(/C=C/c2ncnc3ccccc23)cc1	/	40µM*	/	/	/	?
SMILES	GLS inh	Pol iota inh	GCN5L2 inh	POLH inh	Pol beta inh	Pol kappa inh
O=c1cc(-c2ccccc2)oc2cc(O)ccc12	1%	-8%	-17%	-2%	/	-4%
Cc1ccc(S(=O)(=O)Nc2nc3ccccc3nc2Nc2cccc(S(=O)(=O)N3CCCC3)c2)cc1	1%	7.1µM*	0%	-8%	11%	?
O=C(NCCC1=CCCCC1)C1CCN(C(=O)N2CCOc3ccccc32)CC1	4%	16%	-8%	-4%	21%	-2%
Cc1cccc(N2CCN(CCCNC(=O)c3nnc(Cc4c(F)cccc4Cl)o3)CC2C)c1 (stereo unspecified)	15%	-4%	-14%	-18%	14%	-9%
O=C(O)C(O)c1ccco1 (stereo unspecified)	?	?	-15%	3.5µM*	2.2µM*	20µM*
CCc1cc2c(=O)n(Cc3ccco3)c(SCC(=O)N(C)C3CCS(=O)(=O)C3)nc2s1 (stereo unspecified)	?	?	-18%	-10%	20µM*	?
CCC1S/C(=N/N=C/c2ccco2)N(c2ccc(F)cc2)C1=O (stereo unspecified)	-5%	15%	2%	-4%	29%	-4%
Cc1ccc(COC(=O)Cc2coc3cc(O)ccc23)cc1	-11%	?	-7%	-19%	?	4%
O=C(O)c1ccc2c(c1)C(=O)N([C@H](Cc1ccc(O)c(O)c1)C(=O)O)C2=O	/	/	1%	/	/	/
COc1ccc(/C=C\c2nc(=O)c3ccccc3o2)cc1	0%	29%	-4%	-3%	23%	-21%
COc1ccc(-c2nc3n(n2)C(c2ccc(OC)c(OC)c2)C(C(=O)Nc2cccnc2)=C(C)N3)cc1 (stereo unspecified)	-4%	2%	-8%	50µM*	1%	-8%[60.1 µM]
CC(=O)Nc1ccc(NC(=O)C2CCCN2S(=O)(=O)c2ccc3c(c2)CCCC(=O)N3)cc1 (stereo unspecified)	-6%	5%	-9%	-10%	0%	-2%
Cn1c(=O)c2cc(C(=O)NC3CCCCCC3)sc2c2ccccc21	-6%	-7%	?	?	8.9µM*	-14%
CCNc1nc(NC(C)C)nc(Nn2cnnc2)n1	1%	118%	3%	-9%	35µM*	10%
Cc1ccc(OCCSc2nc3ccccc3n2CC(=O)N2CCCCC2)cc1C	6%	-9%	-3%	-19%	15%	2%
O=C(Nc1nnc(S(=O)(=O)N2CCc3ccccc32)s1)c1ccccc1	6%	61%	-2%	3%	-4%	-7%
Oc1ccc(OCc2ccccc2)cc1	15%[20 µM]	/	0%[21.4 µM]	/	/	-12%[19.4 µM]
O=C(OCc1cc(=O)n2nc(-c3cccs3)sc2n1)c1cccc(Cl)c1	-7%	?	-8%	-14%	40µM*	-13%
CO[C@]1(NC(=O)Cc2cccs2)C(=O)N2C(C(=O)O)=CC(COC(N)=O)S[C@H]21 (stereo partly specified)	-25%	/	/	/	/	/
